Assay [1] can be described thus: Cell Viability - NIH 3T3 (AID 541).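 For activity change, negative = cytotoxicity: plate controls were DMSO alone for no effect and tamoxifen positive control for full effect.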 Note: nearly all actives have a fitted effect of over 25% in size. Note: potency is the fitted concentration of half-maximal effect. Particulars: NIH 3T3 cell viability, qHTS; activity change, negative = cytotoxicity: at 92.2 µM (top of the series). The method, boiled down: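 NIH 3T3 mouse embryo fibroblasts (1000 cells/well) were plated in complete medium and treated with compound for 40 hr at 37 °C. Viability was read as intracellular ATP by CellTiter-Glo luminescence; AC50 values came from Hill-equation fits of concentration-response data.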
For orientation: In qHTS, concentration-response curves come from the screen itself.

Assay [2] is described as follows: Cell Viability - H-4-II-E (AID 543). Note: nearly all actives have a fitted effect of over 35% in size. Note: potency is the fitted concentration of half-maximal effect. The method, boiled down:
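Rat hepatoma H-4-II-E cells (1500/well) were plated, incubated 5 hr at 37 °C, then exposed to compounds for 40 hr at 37 °C. Cellular ATP was read by CellTiter-Glo luminescence; AC50 came from Hill-equation fits of concentration-response data.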

Assay [3] in a line: Cell Viability - LYMP2-014 (AID 983).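 Note: plate controls were DMSO only for no effect and 92 µM tetraoctylammonium bromide for full effect; nearly all actives have a fitted effect of over 50% in size.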 The method, boiled down:
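Human lymphoblastoid cells (2500/well) were pre-incubated 5 hr at 37 C, then exposed to compounds in complete medium for 24 hr at 37 C. Intracellular ATP was read by CellTiter-Glo luminescence after 30 min at room temperature; AC50 from Hill fits.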

Assay [4] can be described thus: Cell Viability - LYMP2-018 (AID 985).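 Note: compound exposure lasted 24 hr at 37 °C; plate controls were DMSO only for no effect and tetraoctylammonium bromide at 92 µM for full effect; nearly all actives have a fitted effect of over 50% in size.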 The method, boiled down: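 Human lymphoblastoid cells (2500/well) were pre-incubated 5 hr at 37 C, then exposed to compounds for 24 hr at 37 C in complete medium. Viability was read as intracellular ATP by CellTiter-Glo luminescence; AC50 values came from Hill-equation fits.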
The nature of assay [5]: Cell Viability - LYMP2-024 (AID 988).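 Note: plate controls were DMSO only for no effect and 92 µM tetraoctylammonium bromide for full effect; nearly all actives have a fitted effect of over 60% in size.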 The method, boiled down: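 Human lymphoblastoid cells (2500/well) in complete medium were preincubated 5 hr at 37 C, then exposed to compounds for 24 hr at 37 C. Intracellular ATP was read by CellTiter-Glo luminescence; AC50 from Hill-equation fits of concentration-response data.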
Assay [6] addresses Estrogen receptor (Homo sapiens) (UniProt P03372). Briefly: qHTS assay for small molecule antagonists of estrogen receptor alpha signaling (AID 588513; active = well fitted curve in the direction sought with a large enough effect in the signal ratio, with a control signal flat, not every such curve was filed as active; the % refers to the signal ratio; note: % is set by controls: 0 for no effect and ±100 for the full control effect). The method, boiled down:
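ER-alpha-UAS-bla GripTite HEK 293 cells in medium with 2% charcoal/dextran-treated FBS were preincubated 4 h at 37 C, dosed with compound (1:2 titration), stimulated with 0.5nM 17-beta-estradiol for 18 h, then read by CCF4 beta-lactamase fluorescence.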

For assay [7] the target is unchanged. In words: qHTS assay for small molecule agonists of estrogen receptor alpha signaling (AID 588514; calls by dose curve;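 note: 0% = vehicle only and 100% = reference agonist; nearly all actives have a fitted effect of over 70% in size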). The method, boiled down:
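ER-alpha-UAS-bla GripTite HEK 293 cells in medium with 2% charcoal/dextran-treated FBS were treated with compound titrations at 37 C for 18 hrs; beta-lactamase reporter read by CCF4 fluorescence after 2 hrs at RT.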

The target of assay [8] is Glucocorticoid receptor (Homo sapiens) (UniProt P04150). Briefly: qHTS assay for small molecule agonists of glucocorticoid receptor signaling (AID 588532; active = well fitted curve in the direction sought with a large enough effect in the signal ratio, with a control signal flat; the % refers to the signal ratio;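 note: 100% = dexamethasone at 0.1 µM and 0% = DMSO only wells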). Particulars: HeLa MMTV-bla, beta-lactamase ratio, agonist, 18 h; stronger effect = higher value; percent of dexamethasone control, DMSO zero. The method, boiled down: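 Using MMTV-bla HeLa cells in medium with 1% stripped FBS and 25 mM HEPES, compounds were titrated and incubated overnight-length (18 h). Beta-lactamase cleavage of CCF4 was quantified by dual-emission fluorescence.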

Assay [9] has as its target Peroxisome proliferator-activated receptor gamma (Homo sapiens) (UniProt P37231). In words: qHTS assay for small molecule agonists of peroxisome proliferator-activated receptor gamma signaling (AID 588536; active = well fitted curve in the direction sought with a large enough effect in the signal ratio, with a control signal flat, not every such curve was filed as active; the % refers to the signal ratio;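 note: 0% = DMSO basal wells and 100% = rosiglitazone at 2 µM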). The method, boiled down:
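HEK293 UAS-bla reporter line, 1% charcoal/dextran FBS; titration, 16 h, 37 C; CCF4 loading 2 h RT; fluorescence 460/530 nm. Normalized to rosiglitazone 2 uM = 100%, DMSO = 0%.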

A short description of assay [10]: qHTS assay for small molecule agonists of the antioxidant response element (ARE) signaling pathway (AID 651741; active = well fitted activation curve with a large enough effect in the signal ratio; the % refers to the signal ratio; note: potency is the fitted concentration of half-maximal effect; for activation: % of control where 0% means no effect). The method, boiled down: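 Seeding 2,000 ARE-bla HepG2 cells per well preceded a 5 h incubation at 37 C/5% CO2 and a 16 h compound exposure at 37 C. Beta-lactamase reporter activity was then quantified by fluorescence after 2 h with LiveBLAzer B/G FRET substrate.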

The nature of assay [11]: qHTS assay for small molecule activators of the nuclear factor-kappa B (NF-kB) signaling pathway (AID 651749; active = well fitted activation curve with a large enough effect in the signal ratio; the % refers to the signal ratio; note: % of control where 0% means no effect). The following applies: NF-kB-bla ME-180 cells, beta-lactamase FRET ratio, 16 h; stronger effect = higher value. The method, boiled down: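 Stably transfected ME-180 line; NF-kB response element upstream of beta-lactamase. Treatment: compound or DMSO, 16 hr. Detection: fluorescent FRET substrate.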

Assay [12] is described as follows: qHTS assay for small molecule disruptors of the mitochondrial membrane potential - 5 hr assay (AID 651755; calls by dose curve; note: % is set by controls: 0 for no effect and ±100 for the full control effect; nearly all actives have a fitted effect of over 40% in size). The method, boiled down:
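HepG2, 2,000 cells/well, overnight attach; cpd or DMSO 5 hr, 37C/5% CO2; Mito-MPS 30 min 37C; fluor 490/535 + 540/590 nm.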

Assay [13] is described as follows: qHTS assay for environmental chemicals that activate the Aryl hydrocarbon Receptor (AhR) signaling pathway (AID 651777). Note: % of control where 0% means no effect; nearly all actives have a fitted effect of over 15% in size. The following applies: 1A2-DRE human hepatoma cells, luciferase, 24 h; activation: stronger effect = higher value. The method, boiled down: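 Measured luciferase activity, read 30 min after One-Glo addition at room temperature, from human hepatoma cells bearing a dioxin response element–CYP1A2 promoter reporter and exposed to compound for 24 hr at 37 C.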

The nature of assay [14]: MultiTox-Fluor Cytotoxicity Assay - LYMP1-001 - Live Cells (AID 947).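 Note: 0% = DMSO only and full inhibition = tetraoctylammonium bromide control.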
The target in assay [15] is Glucocorticoid receptor (Homo sapiens) (UniProt P04150). In words: qHTS assay for small molecule antagonists of glucocorticoid receptor signaling (AID 588533; active = well fitted inhibition curve with a large enough effect in the signal ratio, with a control signal flat, not every such curve was filed as active; the % refers to the signal ratio;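 note: cells stimulated with 2 nM dexamethasone as agonist; % is set by controls: 0 for no effect and ±100 for the full control effect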). The method, boiled down:
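Antagonist-mode qHTS: compound titrations added to GRE-bla HeLa cells, then dexamethasone 2 nM final; 18 h, 37 C. CCF4 FRET fluorescence normalized to dexamethasone and DMSO; IC50 from Hill fit.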

In assay [16] the target is Peroxisome proliferator-activated receptor delta (Homo sapiens) (UniProt Q03181). In words: qHTS assay for small molecule agonists of peroxisome proliferator-activated receptor delta signaling (AID 588534; calls by dose curve;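 note: 0% = DMSO basal wells and 100% = positive control agonist at 10 µM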). The method, boiled down: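 Cell-based beta-lactamase reporter assay run in agonist mode: cells seeded and incubated 5 hrs at 37 C, compounds added and incubated 18 hrs at 37 C. CCF4 dye fluorescence read after 2 hrs at RT; EC50 and efficacy from Hill fits.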

Assay [17] can be described thus: qHTS assay for small molecule antagonists of peroxisome proliferator-activated receptor delta signaling (AID 588535; active = well fitted inhibition curve with a large enough effect in the signal ratio, with a control signal flat, not every such curve was filed as active; the % refers to the signal ratio;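 for max response: cells co-treated with a PPAR-delta agonist as stimulator during compound exposure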). Particulars: HEK293T PPARd-UAS-bla, beta-lactamase FRET ratio, 18 h; 460 nm channel. The method, boiled down: (§1)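 Cell-based beta-lactamase assay in antagonist mode: 4000 HEK293T PPAR-delta-UAS-bla cells per well, 5 hr preincubation then 18 hr compound incubation at 37 C. IC50 obtained by Hill equation fitting.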

The target of assay [18] is Peroxisome proliferator-activated receptor delta (Homo sapiens) (UniProt Q03181). The description is as above. The method, boiled down:
as §1

Assay [19] deals with Peroxisome proliferator-activated receptor gamma (Homo sapiens) (UniProt P37231). Briefly: qHTS assay for small molecule antagonists of peroxisome proliferator-activated receptor gamma signaling (AID 588537; active = well fitted inhibition curve with a large enough effect in the signal ratio, with a control signal flat, not every such curve was filed as active; the % refers to the signal ratio;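 note: reporter cells co-stimulated with 50 nM rosiglitazone agonist during compound treatment; % of control where 0% means no effect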). The method, boiled down: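 Inhibitors of agonist-stimulated UAS-bla reporter activity were sought in HEK293 cells; rosiglitazone (50 nM) defined full signal and DMSO baseline. Curves fitted to Hill model gave IC50 and efficacy.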

Assay [20] addresses Voltage-gated inwardly rectifying potassium channel KCNH2 (Homo sapiens) (UniProt Q12809). Briefly: qHTS Assay for Small Molecule Inhibitors of the Human hERG Channel Activity (AID 588834).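 Note: top concentration of the series differs between compounds; % is set by controls: 0 for no effect and ±100 for the full control effect; lower thallium flux fluorescence means stronger hERG block; nearly all actives have a fitted effect of over 50% in size.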 The method, boiled down: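 U2OS cells transduced with hERG via BacMam (MOI ~100), plated 2000/well, loaded with FluxOR thallium dye, compound ~10 min, then stimulation buffer; fluorescence decrease read kinetically; AC50 from Hill fits.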

Values joined by “and” are separate entries in the source; they are usually repeats but may differ in a detail not shown here. Equal values may be shown once. Records with an inconclusive call do not appear. Active and inactive are the calls of the source. Unless noted, calls come from the whole dose curve; as a rule, active = well fitted curve in the direction sought with a large enough effect; inconclusive = small, poorly fitted or top-dose-only effect, or another doubt; inactive = no such curve, though single readings can be large; an effect the other way counts as inactive or inconclusive.

Chain of Estrogen receptor (Homo sapiens) (P03372 whole entry, looked up): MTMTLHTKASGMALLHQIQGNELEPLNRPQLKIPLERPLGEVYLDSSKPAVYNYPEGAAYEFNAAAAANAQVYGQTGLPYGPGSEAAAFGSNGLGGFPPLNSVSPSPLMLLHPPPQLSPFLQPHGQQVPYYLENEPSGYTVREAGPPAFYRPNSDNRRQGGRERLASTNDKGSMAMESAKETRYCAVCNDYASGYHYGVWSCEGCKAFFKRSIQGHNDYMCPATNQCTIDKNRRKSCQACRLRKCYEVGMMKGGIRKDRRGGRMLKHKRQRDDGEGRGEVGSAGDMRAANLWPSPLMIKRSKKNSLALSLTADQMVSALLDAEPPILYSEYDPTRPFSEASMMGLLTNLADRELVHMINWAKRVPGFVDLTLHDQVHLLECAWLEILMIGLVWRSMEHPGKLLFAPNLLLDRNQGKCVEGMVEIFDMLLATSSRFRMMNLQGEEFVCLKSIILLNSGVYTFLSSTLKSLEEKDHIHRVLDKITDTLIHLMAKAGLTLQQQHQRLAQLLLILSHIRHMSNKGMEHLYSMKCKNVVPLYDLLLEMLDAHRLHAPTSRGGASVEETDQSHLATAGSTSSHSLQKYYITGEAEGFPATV
Chain of Peroxisome proliferator-activated receptor delta (Homo sapiens) (Q03181 whole entry, looked up): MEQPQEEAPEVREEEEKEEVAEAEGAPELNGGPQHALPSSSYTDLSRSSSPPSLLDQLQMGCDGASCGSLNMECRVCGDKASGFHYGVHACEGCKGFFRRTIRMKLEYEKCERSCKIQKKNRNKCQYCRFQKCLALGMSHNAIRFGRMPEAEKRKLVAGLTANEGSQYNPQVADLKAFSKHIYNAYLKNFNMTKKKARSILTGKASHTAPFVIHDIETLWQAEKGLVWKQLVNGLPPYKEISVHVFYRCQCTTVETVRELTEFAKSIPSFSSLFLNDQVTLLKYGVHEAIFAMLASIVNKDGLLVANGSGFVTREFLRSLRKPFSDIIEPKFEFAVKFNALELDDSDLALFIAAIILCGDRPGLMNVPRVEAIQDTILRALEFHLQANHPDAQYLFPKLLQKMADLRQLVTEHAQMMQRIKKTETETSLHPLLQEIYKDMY
Chain of Voltage-gated inwardly rectifying potassium channel KCNH2 (Homo sapiens) (Q12809 whole entry, looked up): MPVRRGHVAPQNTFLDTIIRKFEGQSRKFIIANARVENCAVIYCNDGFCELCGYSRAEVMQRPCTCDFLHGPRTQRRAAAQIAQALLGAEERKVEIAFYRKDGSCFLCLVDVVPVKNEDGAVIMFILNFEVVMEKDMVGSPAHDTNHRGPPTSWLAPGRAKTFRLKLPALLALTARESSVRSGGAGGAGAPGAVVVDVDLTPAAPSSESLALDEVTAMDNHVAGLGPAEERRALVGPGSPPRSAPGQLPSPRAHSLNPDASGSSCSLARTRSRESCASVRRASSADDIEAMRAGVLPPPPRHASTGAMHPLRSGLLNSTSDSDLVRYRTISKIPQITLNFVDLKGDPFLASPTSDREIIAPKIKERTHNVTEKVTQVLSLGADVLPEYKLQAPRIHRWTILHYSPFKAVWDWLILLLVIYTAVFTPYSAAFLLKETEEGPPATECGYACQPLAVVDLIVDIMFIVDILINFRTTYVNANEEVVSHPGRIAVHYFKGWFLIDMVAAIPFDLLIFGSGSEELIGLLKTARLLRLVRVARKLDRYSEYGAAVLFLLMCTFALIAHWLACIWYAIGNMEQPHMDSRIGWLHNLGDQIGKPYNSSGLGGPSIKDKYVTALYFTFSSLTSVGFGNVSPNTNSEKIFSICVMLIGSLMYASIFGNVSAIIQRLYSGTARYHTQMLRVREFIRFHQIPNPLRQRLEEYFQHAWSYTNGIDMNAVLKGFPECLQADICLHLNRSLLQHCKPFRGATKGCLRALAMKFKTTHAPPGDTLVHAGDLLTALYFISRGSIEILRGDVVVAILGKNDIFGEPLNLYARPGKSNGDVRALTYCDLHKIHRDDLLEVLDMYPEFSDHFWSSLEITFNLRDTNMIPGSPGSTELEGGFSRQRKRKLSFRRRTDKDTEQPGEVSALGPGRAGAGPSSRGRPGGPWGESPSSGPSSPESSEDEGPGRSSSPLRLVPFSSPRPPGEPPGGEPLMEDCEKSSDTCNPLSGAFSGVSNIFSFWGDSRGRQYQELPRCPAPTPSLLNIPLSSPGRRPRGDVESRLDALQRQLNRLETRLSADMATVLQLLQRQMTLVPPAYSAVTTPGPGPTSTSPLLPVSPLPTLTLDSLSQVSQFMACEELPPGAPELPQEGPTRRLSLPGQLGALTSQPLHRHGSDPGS
Chain of Glucocorticoid receptor (Homo sapiens) (P04150 whole entry, looked up): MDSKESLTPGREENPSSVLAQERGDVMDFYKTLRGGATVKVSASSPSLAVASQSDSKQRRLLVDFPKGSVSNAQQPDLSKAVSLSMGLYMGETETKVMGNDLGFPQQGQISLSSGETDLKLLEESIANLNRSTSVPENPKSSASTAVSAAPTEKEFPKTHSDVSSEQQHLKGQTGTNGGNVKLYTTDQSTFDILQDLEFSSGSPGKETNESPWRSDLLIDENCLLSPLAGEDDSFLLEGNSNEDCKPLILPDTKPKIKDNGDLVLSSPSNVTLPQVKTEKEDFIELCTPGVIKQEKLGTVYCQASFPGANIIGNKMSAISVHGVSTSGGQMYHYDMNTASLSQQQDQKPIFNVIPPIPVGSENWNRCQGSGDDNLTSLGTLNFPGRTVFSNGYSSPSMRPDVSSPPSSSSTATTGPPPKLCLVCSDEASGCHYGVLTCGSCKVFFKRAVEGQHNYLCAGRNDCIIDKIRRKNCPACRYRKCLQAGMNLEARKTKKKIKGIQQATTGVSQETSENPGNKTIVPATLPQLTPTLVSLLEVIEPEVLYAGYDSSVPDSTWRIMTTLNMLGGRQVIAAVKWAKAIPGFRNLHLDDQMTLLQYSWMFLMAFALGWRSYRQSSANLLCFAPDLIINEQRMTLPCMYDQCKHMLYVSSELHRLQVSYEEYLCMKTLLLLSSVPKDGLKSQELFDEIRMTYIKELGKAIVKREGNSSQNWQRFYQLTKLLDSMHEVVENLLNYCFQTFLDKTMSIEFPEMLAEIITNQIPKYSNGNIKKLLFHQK
Chain of Peroxisome proliferator-activated receptor gamma (Homo sapiens) (P37231 whole entry, looked up): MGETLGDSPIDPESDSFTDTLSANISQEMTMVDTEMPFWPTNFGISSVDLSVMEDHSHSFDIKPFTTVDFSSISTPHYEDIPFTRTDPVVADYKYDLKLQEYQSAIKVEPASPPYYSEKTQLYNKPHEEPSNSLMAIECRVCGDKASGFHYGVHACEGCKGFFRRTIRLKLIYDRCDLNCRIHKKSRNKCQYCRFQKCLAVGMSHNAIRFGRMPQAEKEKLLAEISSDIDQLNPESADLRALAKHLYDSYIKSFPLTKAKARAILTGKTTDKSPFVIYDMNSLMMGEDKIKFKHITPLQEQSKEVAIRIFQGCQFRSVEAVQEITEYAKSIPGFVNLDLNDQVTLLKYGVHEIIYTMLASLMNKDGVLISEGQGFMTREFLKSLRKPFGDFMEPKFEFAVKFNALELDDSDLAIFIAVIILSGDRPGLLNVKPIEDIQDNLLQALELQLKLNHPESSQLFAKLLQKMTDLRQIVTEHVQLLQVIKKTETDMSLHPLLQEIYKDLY

With `CCCCNC(=O)n1c(NC(=O)OC)nc2ccccc21`, the Potency in assay [1] and in [2] was 5.01 µM (active) throughout. The Potency result in assay [3], in [4], in [5], in assay [6], in assay [7] and in assay [10] was “inactive” in each case. Besides, in assay [12], the Potency result is “inactive”. Moreover, the activation is -10.9% (inactive) in assay [8]; -0.565% (inactive) and 0.0154% (inactive) in assay [11]; 8.93% (inactive) and 9.96% (inactive) in assay [13]. For the same compound, the compound was classed as inactive in assay [9].
Take `O=Cc1ccc(Cl)cc1Cl`: the Potency entry in assay [2], in assay [3], in assay [5], in assay [19] and in assay [12] was “inactive” in each case. The compound was classed as inactive in assay [14], in assay [15], in assay [16], in assay [18] and in [9]. Also, the max response in [17] is -26.8%. For the same compound, the activation was 1.15% (inactive) in assay [11] and -0.378% (inactive) in assay [13].
With `Cc1ccc(N)cc1C`, the Potency entry in assay [2], in [3], in assay [5], in [6], in assay [7] and in assay [20] was “inactive” throughout. For the same compound, in [12], the Potency entry is “inactive”. Also, the outcome in assay [16], in assay [18] and in assay [9] was inactive. Further, the max response in [17] stood at 3.44%. Further, the activation in assay [11] was 0.0731% (inactive); in assay [13], 3.36% (inactive).
Turning to `O=[N+]([O-])c1cccc2c([N+](=O)[O-])cccc12`, the Potency result in [1], in [2], in [3], in [4], in assay [5] and in assay [20] was “inactive” throughout. Further, in [12], the Potency entry is “inactive”. The call in assay [14], in [15], in [16], in [18] and in assay [9] was inactive. Further, the results for the activation in [8], in assay [11] and in assay [13] were -1.31% (inactive), 0.0339% (inactive) and 0.19% (inactive), respectively. For the same compound, the max response in [17] was -9.5%. Further, in assay [10], the Potency was 4.73 µM (active).
`C/C=C/CC#N`: the Potency entry in assay [2], in assay [3], in assay [4], in assay [5], in assay [6] and in assay [7] was “inactive” each time. In assay [12], the Potency entry was “inactive”. The result in assay [14], in assay [16], in assay [18] and in assay [9] was inactive. Also, the max response in assay [17] is -4.54%. Moreover, in [11], the activation was 1.19% (inactive).
Regarding `O=P(OCCCl)(OCCCl)OCCCl`, the Potency result in [1], in assay [3], in assay [4], in [5], in assay [20] and in assay [10] was “inactive” throughout. Also, the Potency result in [12] is “inactive”. Further, the compound was classed as inactive in assay [14], in assay [15], in assay [16], in assay [18] and in assay [9]. Further, the max response in [17] came to 19.2%. The activation in assay [13] was 0.332% (inactive).
On to `[N-]=[N+]=[N-]`, for which the Potency result in assay [1], in [2], in assay [4], in assay [5], in assay [6] and in assay [7] was “inactive” each time. Also, the Potency result in [10] is “inactive”. The activation was -7.88% (inactive) in [8] and 0.007% (inactive) in assay [11]. Besides, the outcome in [16] and in [9] was inactive.
For `COc1ccc(C=O)cc1`, the Potency result in assay [1], in [2], in assay [4], in assay [5], in assay [6] and in assay [7] was “inactive” each time. Besides, the Potency result in assay [20] and in assay [10] was “inactive” in each case. Besides, the compound was called inactive in assay [14], in assay [15], in assay [16], in [18] and in assay [9]. For the same compound, the activation in assay [8] was -0.198% (inactive); in assay [11], -0.721% (inactive); in assay [13], 0.954% (inactive). Besides, the max response in assay [17] is 2.98%.
As to `COC(=O)c1ccccc1N`, the Potency result in [2], in assay [3], in assay [4], in [5], in assay [19] and in [20] was “inactive” each time. Also, the outcome in assay [14], in assay [15], in assay [16], in assay [18] and in [9] was inactive. For the same compound, the activation in [8] was -6.23% (inactive); in assay [11], -0.425% (inactive); in [13], 1.96% (inactive). Further, in assay [17], the max response was -46.7%.

Source of the values: PubChem BioAssay (NCATS).
